Test results published in PubChem BioAssay AID1159580 (chemical genetic matrix, 2015).
The whole screen tested about 5,500 compounds, of which about 2,000 (36%) were called active. Inconclusive results (about 18%) are left out. The list shows a part of the results. Values without a mark were called inactive. Rule as the data show it: active = normalized growth mostly below about 0.91 (no sharp cut-off); inconclusive = no clear call, values can overlap the other calls; inactive = mostly above about 0.92.

Assay: chemical genetic growth profiling, strain panel (AID 1159580);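 also: tested at 20 µM; growth read once vehicle control cultures reached saturation at 30 °C; 1 = growth at the plate median or of vehicle wells; lower values mean less growth of the strain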
Conditions: growth OD

SMILES: CCCc1nn(C)c2c(=O)[nH]c(-c3cc(S(=O)(=O)N4CCN(C)CC4)ccc3OCC)nc12
- normalized growth (S. cerevisiae deletion strains, locus YJR075W, strain HOC1, stronger effect = lower value): 1.02
- normalized growth (S. cerevisiae deletion strains, locus YKL009W, strain mrt4, stronger effect = lower value): 1.01
- normalized growth (S. cerevisiae deletion strains, locus YKL068W, stronger effect = lower value): 0.995
- normalized growth (S. cerevisiae deletion strains, locus YKL085W, strain MDH1 (second series), stronger effect = lower value): 0.996
- normalized growth (S. cerevisiae deletion strains, locus YKL085W, strain MDH1, stronger effect = lower value): 0.996
- normalized growth (S. cerevisiae deletion strains, locus YKL160W, strain elf1, stronger effect = lower value): 0.999
- normalized growth (S. cerevisiae deletion strains, locus YKL190W, strain CNB1, stronger effect = lower value): 1.02
- normalized growth (S. cerevisiae deletion strains, locus YKR001C, strain vps1, stronger effect = lower value): 0.64 (active)
- normalized growth (S. cerevisiae deletion strains, locus YKR026C, strain gcn3, stronger effect = lower value): 1
- normalized growth (S. cerevisiae deletion strains, locus YKR091W, strain srl3, stronger effect = lower value): 0.987
- normalized growth (S. cerevisiae deletion strains, locus YLL001W, strain dnm1, stronger effect = lower value): 0.992
- normalized growth (S. cerevisiae deletion strains, locus YLL026W, stronger effect = lower value): 0.985
- normalized growth (S. cerevisiae deletion strains, locus YLL041C, strain sdh2, stronger effect = lower value): 0.992
- normalized growth (S. cerevisiae deletion strains, locus YLR027C, strain aat2, stronger effect = lower value): 0.992
- normalized growth (S. cerevisiae deletion strains, locus YLR039C, strain RIC1, stronger effect = lower value): 1.02
- normalized growth (S. cerevisiae deletion strains, locus YLR058C, strain SHM2, stronger effect = lower value): 1.02
- normalized growth (S. cerevisiae deletion strains, locus YLR102C, strain apc9, stronger effect = lower value): 0.988
- normalized growth (S. cerevisiae deletion strains, locus YLR113W, strain HOG1, stronger effect = lower value): 1.03
- normalized growth (S. cerevisiae deletion strains, locus YLR221C, strain rsa3, stronger effect = lower value): 0.988
- normalized growth (S. cerevisiae deletion strains, locus YLR258W, strain gsy2, stronger effect = lower value): 0.984
- normalized growth (S. cerevisiae deletion strains, locus YLR262C, strain YPT6 (second series), stronger effect = lower value): 0.986
- normalized growth (S. cerevisiae deletion strains, locus YLR262C, strain YPT6, stronger effect = lower value): 1.05
- normalized growth (S. cerevisiae deletion strains, locus YLR268W, strain sec22, stronger effect = lower value): 0.993
- normalized growth (S. cerevisiae deletion strains, locus YLR320W, strain mms22, stronger effect = lower value): 0.986
- normalized growth (S. cerevisiae deletion strains, locus YLR330W, strain CHS5, stronger effect = lower value): 1.02
- normalized growth (S. cerevisiae deletion strains, locus YLR342W, strain FKS1 (second series), stronger effect = lower value): 1.03
- normalized growth (S. cerevisiae deletion strains, locus YLR342W, strain FKS1, stronger effect = lower value): 0.99
- normalized growth (S. cerevisiae deletion strains, locus YLR357W, strain rsc2, stronger effect = lower value): 0.983
- normalized growth (S. cerevisiae deletion strains, locus YLR370C, strain arc18, stronger effect = lower value): 0.988
- normalized growth (S. cerevisiae deletion strains, locus YLR371W, strain rom2, stronger effect = lower value): 0.978
- normalized growth (S. cerevisiae deletion strains, locus YLR384C, strain iki3, stronger effect = lower value): 0.981
- normalized growth (S. cerevisiae deletion strains, locus YLR418C, strain cdc73, stronger effect = lower value): 0.987
- normalized growth (S. cerevisiae deletion strains, locus YML016C, strain PPZ1, stronger effect = lower value): 1.02
- normalized growth (S. cerevisiae deletion strains, locus YML032C, strain rad52, stronger effect = lower value): 1
- normalized growth (S. cerevisiae deletion strains, locus YML120C, strain ndi1, stronger effect = lower value): 0.995
- normalized growth (S. cerevisiae deletion strains, locus YML124C, strain tub3, stronger effect = lower value): 0.99
- normalized growth (S. cerevisiae deletion strains, locus YMR058W, strain fet3, stronger effect = lower value): 0.999
- normalized growth (S. cerevisiae deletion strains, locus YMR078C, strain ctf18, stronger effect = lower value): 1.01
- normalized growth (S. cerevisiae deletion strains, locus YMR125W, strain sto1, stronger effect = lower value): 0.981
- normalized growth (S. cerevisiae deletion strains, locus YMR129W, stronger effect = lower value): 0.974
- normalized growth (S. cerevisiae deletion strains, locus YMR205C, strain PFK2, stronger effect = lower value): 0.981
- normalized growth (S. cerevisiae deletion strains, locus YMR223W, strain ubp8, stronger effect = lower value): 1
- normalized growth (S. cerevisiae deletion strains, locus YMR231W, strain pep5, stronger effect = lower value): 0.988
- normalized growth (S. cerevisiae deletion strains, locus YMR263W, strain SAP30, stronger effect = lower value): 1.03
- normalized growth (S. cerevisiae deletion strains, locus YMR307W, strain GAS1, stronger effect = lower value): 1.1
- normalized growth (S. cerevisiae deletion strains, locus YNL067W, strain RPL9B, stronger effect = lower value): 1.03
- normalized growth (S. cerevisiae deletion strains, locus YNL071W, strain lat1, stronger effect = lower value): 0.991
- normalized growth (S. cerevisiae deletion strains, locus YNL128W, strain TEP1, stronger effect = lower value): 1.02
- normalized growth (S. cerevisiae deletion strains, locus YNL153C, strain GIM3, stronger effect = lower value): 1.02
- normalized growth (S. cerevisiae deletion strains, locus YNL183C, strain NPR1, stronger effect = lower value): 0.978
- normalized growth (S. cerevisiae deletion strains, locus YNL209W, strain ssb2, stronger effect = lower value): 0.99
- normalized growth (S. cerevisiae deletion strains, locus YNL233W, strain BNI4, stronger effect = lower value): 1.02
- normalized growth (S. cerevisiae deletion strains, locus YNL248C, strain rpa49, stronger effect = lower value): 0.981
- normalized growth (S. cerevisiae deletion strains, locus YNL250W, strain rad50, stronger effect = lower value): 0.995
- normalized growth (S. cerevisiae deletion strains, locus YNL271C, strain bni1, stronger effect = lower value): 0.99
- normalized growth (S. cerevisiae deletion strains, locus YNL298W, strain CLA4, stronger effect = lower value): 0.984
- normalized growth (S. cerevisiae deletion strains, locus YNL307C, strain MCK1, stronger effect = lower value): 0.995
- normalized growth (S. cerevisiae deletion strains, locus YNL322C, strain KRE1 (second series), stronger effect = lower value): 0.982
- normalized growth (S. cerevisiae deletion strains, locus YNL322C, strain KRE1, stronger effect = lower value): 1.01
- normalized growth (S. cerevisiae deletion strains, locus YNR049C, strain mso1, stronger effect = lower value): 0.992
- normalized growth (S. cerevisiae deletion strains, locus YNR052C, strain pop2, stronger effect = lower value): 1
- normalized growth (S. cerevisiae deletion strains, locus YOL006C, strain TOP1, stronger effect = lower value): 1.1
- normalized growth (S. cerevisiae deletion strains, locus YOL012C, strain htz1): 0.868
- normalized growth (S. cerevisiae deletion strains, locus YOL147C, strain pex11, stronger effect = lower value): 0.985
- normalized growth (S. cerevisiae deletion strains, locus YOR001W, strain rrp6, stronger effect = lower value): 0.999
- normalized growth (S. cerevisiae deletion strains, locus YOR061W, strain CKA2, stronger effect = lower value): 1.02
- normalized growth (S. cerevisiae deletion strains, locus YOR069W, strain VPS5, stronger effect = lower value): 1.02
- normalized growth (S. cerevisiae deletion strains, locus YOR070C, strain gyp1, stronger effect = lower value): 0.984
- normalized growth (S. cerevisiae deletion strains, locus YOR080W, strain dia2, stronger effect = lower value): 0.996
- normalized growth (S. cerevisiae deletion strains, locus YOR083W, strain WHI5, stronger effect = lower value): 0.987
- normalized growth (S. cerevisiae deletion strains, locus YOR106W, strain vam3, stronger effect = lower value): 0.987
- normalized growth (S. cerevisiae deletion strains, locus YOR136W, strain idh2, stronger effect = lower value): 0.991
- normalized growth (S. cerevisiae deletion strains, locus YOR144C, strain elg1, stronger effect = lower value): 0.986
- normalized growth (S. cerevisiae deletion strains, locus YOR184W, strain ser1, stronger effect = lower value): 0.988
- normalized growth (S. cerevisiae deletion strains, locus YOR231W, strain MKK1, stronger effect = lower value): 1.03
- normalized growth (S. cerevisiae deletion strains, locus YOR265W, strain rbl2, stronger effect = lower value): 1
- normalized growth (S. cerevisiae deletion strains, locus YOR270C, strain vph1, stronger effect = lower value): 0.983
- normalized growth (S. cerevisiae deletion strains, locus YOR290C, strain snf2, stronger effect = lower value): 1
- normalized growth (S. cerevisiae deletion strains, locus YOR316C, strain cot1, stronger effect = lower value): 0.991
- normalized growth (S. cerevisiae deletion strains, locus YPL051W, strain arl3, stronger effect = lower value): 0.993
- normalized growth (S. cerevisiae deletion strains, locus YPL055C, strain LGE1, stronger effect = lower value): 1.05
- normalized growth (S. cerevisiae deletion strains, locus YPL078C, strain atp4, stronger effect = lower value): 0.994
- normalized growth (S. cerevisiae deletion strains, locus YPL106C, strain sse1, stronger effect = lower value): 0.977
- normalized growth (S. cerevisiae deletion strains, locus YPL240C, strain hsp82, stronger effect = lower value): 0.997
- normalized growth (S. cerevisiae deletion strains, locus YPL241C, strain CIN2, stronger effect = lower value): 1.02
- normalized growth (S. cerevisiae deletion strains, locus YPL256C, strain CLN2, stronger effect = lower value): 1.05
- normalized growth (S. cerevisiae deletion strains, locus YPR119W, strain clb2, stronger effect = lower value): 0.986
- normalized growth (S. cerevisiae deletion strains, locus YPR141C, strain kar3, stronger effect = lower value): 0.993
- normalized growth (S. cerevisiae deletion strains, locus YPR163C, strain tif3, stronger effect = lower value): 0.982
- normalized growth (S. cerevisiae deletion strains, locus YPR167C, strain met16, stronger effect = lower value): 0.988
- normalized growth (S. cerevisiae deletion strains, strain wtn01, stronger effect = lower value): 0.998
- normalized growth (S. cerevisiae strains, strain wild type, stronger effect = lower value): 1.01
